# Experimental data published in PubChem BioAssay (NCATS).
# Results filed as inconclusive are left out. Entries that show only a call come without a potency. Activity calls are given as the source filed them. Calls come from the whole dose curve; as a rule, active = well fitted curve in the direction sought with a large enough effect; inconclusive = small, poorly fitted or top-dose-only effect, or another doubt; inactive = no such curve, though single readings can be large; an effect the other way counts as inactive or inconclusive.
# Columns and labels:
# [1] = qHTS of pediatric cancer cell lines to identify multiple opportunities for drug repurposing: Primary screen for NB1643 cells (AID 1347099); note: nearly all actives have a fitted effect of over 50% in size; note: potency is the fitted concentration of half-maximal effect
# Procedure, shortened: (§1)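 ATP-based luminescence (CellTiter-Glo) quantifies viability after a 48-hour exposure. Compounds are dosed across 8 or 11 final concentrations; DMSO and 2.3 µM bortezomib serve as controls.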
# [2] = qHTS of pediatric cancer cell lines to identify multiple opportunities for drug repurposing: Primary screen for LAN-5 cells (AID 1347100); note: potency is the fitted concentration of half-maximal effect
# Procedure, shortened: (§2)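 Viability after 48 h compound treatment at 37C, 500-1,000 cells/well, read as ATP luminescence with CellTiter-Glo. Primary screens used 11-point (MIPE, 0.78 nM-46 µM) or 8-point (NPC, 0.59 nM-46 µM) final concentrations; follow-up screens used 11-point dilutions.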
# [3] = qHTS of pediatric cancer cell lines to identify multiple opportunities for drug repurposing: Primary screen for BT-12 cells (AID 1347101); note: nearly all actives have a fitted effect of over 25% in size; note: potency is the fitted concentration of half-maximal effect
# Procedure, shortened: (§3)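 Cells (500-1,000/well) rested 5 h, then received compounds for 48 h; metabolically active cells were measured by CellTiter-Glo luminescence. Final concentrations spanned up to 46 µM (MIPE, 11-point) or 0.59 nM-46 µM (NPC, 8-point) in primary screens, 11-point in follow-ups.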
# [4] = qHTS of pediatric cancer cell lines to identify multiple opportunities for drug repurposing: Primary screen for Rh18 cells (AID 1347102); note: nearly all actives have a fitted effect of over 65% in size
# Procedure, shortened: as §2
# [5] = qHTS of pediatric cancer cell lines to identify multiple opportunities for drug repurposing: Primary screen for OHS-50 cells (AID 1347103); note: nearly all actives have a fitted effect of over 40% in size; note: potency is the fitted concentration of half-maximal effect
# Procedure, shortened: as §3
# [6] = qHTS of pediatric cancer cell lines to identify multiple opportunities for drug repurposing: Primary screen for MG 63 (6-TG R) cells (AID 1347105); note: nearly all actives have a fitted effect of over 50% in size; note: potency is the fitted concentration of half-maximal effect
# Procedure, shortened: as §1
# [7] = qHTS of pediatric cancer cell lines to identify multiple opportunities for drug repurposing: Primary screen for control Hh wild type fibroblast cells (AID 1347106);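 note: series mostly up to about 46 µM; a drop in luminescence marks cytotoxicity and a rise apparent proliferation; nearly all actives have a fitted effect of over 55% in size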
# Procedure, shortened: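 Cells (500-1,000/well) in growth media were settled 5 h at 37 degrees C, then given compounds for 48 h. Viability was read as CellTiter-Glo luminescence. Primary runs used MIPE at 11 points (0.78 nM-46 µM) and NPC at 8 points (0.59 nM-46 µM); follow-ups used 11 points.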
# [8] = qHTS of pediatric cancer cell lines to identify multiple opportunities for drug repurposing: Primary screen for Rh30 cells (AID 1347107); note: series mostly up to about 46 µM; nearly all actives have a fitted effect of over 75% in size
# Procedure, shortened: as §2
# [9] = qHTS of pediatric cancer cell lines to identify multiple opportunities for drug repurposing: Primary screen for Rh41 cells (AID 1347108);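 note: series mostly up to about 46 µM; luminescence drop marks cytotoxic hits; nearly all actives have a fitted effect of over 70% in size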
# Procedure, shortened: as §1
# [10] = qHTS of pediatric cancer cell lines to identify multiple opportunities for drug repurposing: Primary screen for RD cells (AID 1347104); note: nearly all actives have a fitted effect of over 55% in size
# Procedure, shortened: as §1
# [11] = qHTS of pediatric cancer cell lines to identify multiple opportunities for drug repurposing: Confirmatory screen for A673 cells (AID 1347110); note: nearly all actives have a fitted effect of over 65% in size; note: potency is the fitted concentration of half-maximal effect
# Procedure, shortened: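 qHTS titration format: primary MIPE 0.78 nM-46 µM (11 pts), NPC 0.59 nM-46 µM; confirmation 11 pts. 48 h, CTG luminescence.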
# [12] = qHTS of pediatric cancer cell lines to identify multiple opportunities for drug repurposing: Confirmatory screen for LAN-5 cells (AID 1347113); note: nearly all actives have a fitted effect of over 65% in size; note: potency is the fitted concentration of half-maximal effect
# Procedure, shortened: as §2
# [13] = qHTS of pediatric cancer cell lines to identify multiple opportunities for drug repurposing: Confirmatory screen for DAOY cells (AID 1347114); note: nearly all actives have a fitted effect of over 65% in size; note: potency is the fitted concentration of half-maximal effect
# Procedure, shortened: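 Viability measured as metabolically active cells via CellTiter-Glo luminescence following 48 hours of compound exposure, 11-point dilutions in confirmatory testing. 500-1,000 cells/well plated 5 hours before dosing; controls were DMSO and 2.3 µM bortezomib.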
# [14] = qHTS of pediatric cancer cell lines to identify multiple opportunities for drug repurposing: Confirmatory screen for NB-EBc1 cells (AID 1347115); note: nearly all actives have a fitted effect of over 45% in size; note: potency is the fitted concentration of half-maximal effect
# Procedure, shortened: as §2
# [15] = qHTS of pediatric cancer cell lines to identify multiple opportunities for drug repurposing: Confirmatory screen for BT-37 cells (AID 1347117); note: nearly all actives have a fitted effect of over 55% in size; note: potency is the fitted concentration of half-maximal effect
# Procedure, shortened: as §2
# [16] = qHTS of pediatric cancer cell lines to identify multiple opportunities for drug repurposing: Confirmatory screen for TC32 cells (AID 1347118)
# Procedure, shortened: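 qHTS, TC32, 48 h drug treatment, CellTiter-Glo luminescence as a proxy for metabolically active cells; primary top concentration 46 µM (MIPE 11-pt, NPC 8-pt); confirmatory 11-pt.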
# [17] = qHTS of pediatric cancer cell lines to identify multiple opportunities for drug repurposing: Confirmatory screen for MG 63 (6-TG R) cells (AID 1347119); note: potency is the fitted concentration of half-maximal effect; nearly all actives have a fitted effect of over 55% in size
# Procedure, shortened: as §2
# [18] = qHTS of pediatric cancer cell lines to identify multiple opportunities for drug repurposing: Confirmatory screen for SK-N-MC cells (AID 1347111);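 note: potency is the fitted concentration of half-maximal effect; cells exposed to compound for 48 h before the readout; nearly all actives have a fitted effect of over 70% in size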
# Procedure, shortened: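 SK-N-MC cells at 500-1,000 cells/well in growth media were pre-incubated 5 h, then exposed to compounds at 11-point dilutions for 48 h at 37 degrees C, 5% CO2. Viability was read as CellTiter-Glo luminescence.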
# [19] = qHTS of pediatric cancer cell lines to identify multiple opportunities for drug repurposing: Confirmatory screen for BT-12 cells (AID 1347112)
# Procedure, shortened: as §2
smiles,measurement,setting,value
CCCCOC(=O)CCCCCCCCC(=O)OCCCC,Potency,[1],inactive
same,Potency,[2],inactive
same,Potency,[3],inactive
same,Potency,[4],inactive
same,Potency,[5],inactive
same,Potency,[6],inactive
same,Potency,[7],inactive
same,Potency,[8],inactive
same,Potency,[9],inactive
Cc1ccc(CCn2c3c(c4cc(Cl)ccc42)CN(C)CC3)cn1,Potency,[1],inactive
same,Potency,[2],inactive
same,Potency,[4],inactive
same,Potency,[6],inactive
same,Potency,[7],inactive
same,Potency,[8],inactive
same,Potency,[9],inactive
N=C(N)c1ccc(OCCCOc2ccc(C(=N)N)cc2)cc1,Potency,[1],inactive
same,Potency,[2],inactive
same,Potency,[3],2190 nM (active)
same,Potency,[4],inactive
same,Potency,[5],inactive
same,Potency,[10],inactive
same,Potency,[6],inactive
same,Potency,[7],inactive
same,Potency,[8],inactive
same,Potency,[9],inactive
same,Potency,[11],inactive
same,Potency,[12],inactive
same,Potency,[13],18500 nM (active)
same,Potency,[14],inactive
same,Potency,[15],inactive
same,Potency,[16],23300 nM (active)
CC(CC1c2ccccc2CCc2ccccc21)CN(C)C (stereo unspecified),Potency,[1],inactive
same,Potency,[2],inactive
same,Potency,[4],inactive
same,Potency,[6],inactive
same,Potency,[7],inactive
same,Potency,[8],inactive
same,Potency,[9],inactive
CO[C@@H]1[C@@H](O[C@@H]2O[C@H](C)[C@@H](O[C@H]3C[C@@](C)(O)[C@@H](O)[C@H](C)O3)[C@H](N(C)C)[C@H]2O)[C@@H](CC=O)C[C@@H](C)[C@@H](O[C@@H]2CC[C@H](N(C)C)[C@@H](C)O2)/C=C/C=C/C[C@@H](C)OC(=O)C[C@H]1OC(C)=O,Potency,[1],inactive
same,Potency,[2],inactive
same,Potency,[4],inactive
same,Potency,[10],inactive
same,Potency,[6],inactive
same,Potency,[7],inactive
same,Potency,[8],inactive
same,Potency,[9],inactive
CC(=O)Nc1c(I)c(NC(C)=O)c(I)c(C(=O)O)c1I,Potency,[1],inactive
same,Potency,[2],inactive
same,Potency,[4],inactive
same,Potency,[5],inactive
same,Potency,[10],inactive
same,Potency,[6],inactive
same,Potency,[7],inactive
same,Potency,[8],inactive
same,Potency,[9],inactive
CCC[C@H](N[C@@H](C)C(=O)N1[C@H](C(=O)O)C[C@@H]2CCCC[C@@H]21)C(=O)OCC,Potency,[1],inactive
same,Potency,[2],inactive
same,Potency,[4],inactive
same,Potency,[10],inactive
same,Potency,[6],inactive
same,Potency,[7],inactive
same,Potency,[8],inactive
same,Potency,[9],inactive
C1N2CN3CN1CN(C2)C3,Potency,[1],inactive
same,Potency,[3],inactive
same,Potency,[4],inactive
same,Potency,[5],inactive
same,Potency,[10],inactive
same,Potency,[6],inactive
same,Potency,[7],inactive
same,Potency,[8],inactive
same,Potency,[9],inactive
C[C@H]1C[C@H]2[C@@H]3CCC4=CC(=O)C=C[C@]4(C)[C@H]3C(=O)C[C@]2(C)[C@@]1(O)C(=O)CO,Potency,[1],inactive
same,Potency,[2],inactive
same,Potency,[3],inactive
same,Potency,[4],inactive
same,Potency,[5],inactive
same,Potency,[6],inactive
same,Potency,[7],inactive
same,Potency,[8],inactive
same,Potency,[9],inactive
same,Potency,[12],2930 nM (active)
same,Potency,[13],inactive
same,Potency,[14],8270 nM (active)
same,Potency,[15],2930 nM (active)
same,Potency,[17],4650 nM (active)
CCOC(=O)[C@H](CCc1ccccc1)N[C@@H](C)C(=O)N(CC(=O)O)C1Cc2ccccc2C1,Potency,[1],inactive
same,Potency,[2],inactive
same,Potency,[5],inactive
same,Potency,[10],inactive
same,Potency,[7],inactive
same,Potency,[8],inactive
NC(=O)COCCN1CCN(C(c2ccccc2)c2ccc(Cl)cc2)CC1 (stereo unspecified),Potency,[1],inactive
same,Potency,[2],inactive
same,Potency,[4],inactive
same,Potency,[5],inactive
same,Potency,[10],inactive
same,Potency,[6],inactive
same,Potency,[7],inactive
same,Potency,[8],inactive
same,Potency,[9],inactive
O=C(CO)[C@@H](O)[C@H](O)[C@@H](O)CO,Potency,[1],inactive
same,Potency,[3],inactive
same,Potency,[4],inactive
same,Potency,[5],inactive
same,Potency,[10],inactive
same,Potency,[6],inactive
same,Potency,[7],inactive
same,Potency,[8],inactive
same,Potency,[9],inactive
O=C(c1ccccc1)c1ccccc1,Potency,[1],inactive
same,Potency,[2],inactive
same,Potency,[4],inactive
same,Potency,[5],inactive
same,Potency,[10],inactive
same,Potency,[6],inactive
same,Potency,[8],inactive
same,Potency,[9],inactive
O=C1[C@@H]2[C@H]3CC[C@H](C3)[C@@H]2C(=O)N1CCCCN1CCN(c2ncccn2)CC1,Potency,[1],inactive
same,Potency,[2],inactive
same,Potency,[3],inactive
same,Potency,[4],inactive
same,Potency,[5],inactive
same,Potency,[6],inactive
same,Potency,[7],inactive
same,Potency,[8],inactive
same,Potency,[9],inactive
CC(C)NCCCC1(C(N)=O)c2ccccc2-c2ccccc21,Potency,[1],inactive
same,Potency,[2],inactive
same,Potency,[4],inactive
same,Potency,[5],inactive
same,Potency,[10],inactive
same,Potency,[6],inactive
same,Potency,[7],inactive
same,Potency,[8],inactive
C[C@@H](C1=C(CCN(C)C)Cc2ccccc21)c1ccccn1,Potency,[1],inactive
same,Potency,[2],inactive
same,Potency,[3],inactive
same,Potency,[4],inactive
same,Potency,[10],inactive
same,Potency,[6],inactive
same,Potency,[8],inactive
same,Potency,[9],inactive
CN1CC(=O)N2[C@H](c3ccc4c(c3)OCO4)c3[nH]c4ccccc4c3C[C@@H]2C1=O,Potency,[1],inactive
same,Potency,[2],inactive
same,Potency,[3],inactive
same,Potency,[4],inactive
same,Potency,[5],inactive
same,Potency,[10],inactive
same,Potency,[6],inactive
same,Potency,[8],inactive
same,Potency,[9],inactive
O=C(O)CCCC[P+](c1ccccc1)(c1ccccc1)c1ccccc1,Potency,[1],inactive
same,Potency,[2],inactive
same,Potency,[3],inactive
same,Potency,[4],inactive
same,Potency,[5],inactive
same,Potency,[6],inactive
same,Potency,[7],inactive
same,Potency,[8],inactive
same,Potency,[9],inactive
O=C1Cc2cc(Cl)ccc2N1,Potency,[1],inactive
same,Potency,[2],inactive
same,Potency,[4],inactive
same,Potency,[5],inactive
same,Potency,[10],inactive
same,Potency,[6],inactive
same,Potency,[8],inactive
same,Potency,[9],inactive
CC(C)(c1ccc(O)cc1)c1ccc(O)cc1,Potency,[1],inactive
same,Potency,[2],inactive
same,Potency,[4],inactive
same,Potency,[10],inactive
same,Potency,[7],inactive
same,Potency,[8],inactive
CCC1=C[C@@H]2CN(C1)Cc1c([nH]c3ccccc13)[C@@](C(=O)OC)(c1cc3c(cc1OC)N(C)[C@H]1[C@@](O)(C(=O)OC)[C@H](OC(C)=O)[C@]4(CC)C=CCN5CC[C@]31[C@@H]54)C2,Potency,[1],2660 nM (active)
same,Potency,[2],8.4 nM (active)
same,Potency,[3],34.7 nM (active)
same,Potency,[5],19.5 nM (active)
same,Potency,[6],21.1 nM (active)
same,Potency,[8],inactive
same,Potency,[11],11.7 nM (active)
same,Potency,[18],18.5 nM (active)
same,Potency,[19],52.2 nM (active)
same,Potency,[12],329 nM (active)
same,Potency,[13],32.9 nM (active)
same,Potency,[15],26.1 nM (active)
same,Potency,[16],16.5 nM (active)
same,Potency,[17],23.3 nM (active)
CN(C)CCOC1=Cc2ccccc2Sc2ccc(Cl)cc21,Potency,[1],inactive
same,Potency,[2],inactive
same,Potency,[4],inactive
same,Potency,[5],24600 nM (active)
same,Potency,[6],inactive
same,Potency,[7],inactive
same,Potency,[8],inactive
O=C(Oc1ccccc1)c1ccccc1O,Potency,[1],inactive
same,Potency,[2],inactive
same,Potency,[3],inactive
same,Potency,[4],inactive
same,Potency,[5],inactive
same,Potency,[10],inactive
same,Potency,[6],inactive
same,Potency,[7],inactive
same,Potency,[8],inactive
same,Potency,[9],inactive
O=C(O)c1cn(C2CC2)c2cc(Cl)c(F)cc2c1=O,Potency,[1],inactive
same,Potency,[2],inactive
same,Potency,[3],inactive
same,Potency,[5],inactive
same,Potency,[10],inactive
same,Potency,[6],inactive
same,Potency,[7],inactive
same,Potency,[8],inactive
same,Potency,[9],inactive
O=C(OCC(O)CO)c1ccccc1Nc1ccnc2c(C(F)(F)F)cccc12 (stereo unspecified),Potency,[1],inactive
same,Potency,[2],inactive
same,Potency,[4],inactive
same,Potency,[10],inactive
same,Potency,[6],inactive
same,Potency,[7],inactive
same,Potency,[8],inactive
same,Potency,[9],inactive
Cc1[nH]cnc1-c1ccc(Cl)cc1,Potency,[1],inactive
same,Potency,[2],inactive
same,Potency,[3],inactive
same,Potency,[5],inactive
same,Potency,[10],inactive
same,Potency,[7],inactive
same,Potency,[8],inactive
same,Potency,[9],inactive
O=C(CS(=O)Cc1ccco1)NC/C=C\COc1cc(CN2CCCCC2)ccn1 (stereo unspecified),Potency,[1],inactive
same,Potency,[2],inactive
same,Potency,[4],inactive
same,Potency,[5],inactive
same,Potency,[10],inactive
same,Potency,[6],inactive
same,Potency,[7],inactive
same,Potency,[8],inactive
same,Potency,[9],inactive
